# Reference: PubChem BioAssay AID1479146 (National Center for Advancing Translational Sciences (NCATS), 2020)
# Records with an inconclusive call do not appear. A call without a number means that no potency is given here. Values without a mark were called inactive. Activity calls are given as the source filed them. Calls follow the shape of the full dose curve.
# Assay: Confirmatory qHTS for Huh7 cytotoxicity: counterscreen for inhibitors of MERS-S pseudo-typed particle cell entry
# Conditions: viability; series mostly up to 57.1 µM
Compound,Potency,"activity change, negative = cytotoxicity"
CCCCc1oc2ccccc2c1C(=O)c1cc(I)c(OCCN(CC)CC)c(I)c1,inactive,–
C/C=C(/C)C(=O)O[C@H]1C(C)=CC23C(=O)C(C=C(CO)[C@@H](O)[C@]12O)[C@H]1[C@@H](C[C@H]3C)C1(C)C (some centres not stated),inactive,–
COc1cccc2c1C(=O)c1c(O)c3c(c(O)c1C2=O)C[C@@](O)(C(C)=O)C[C@@H]3O[C@H]1C[C@H](N)[C@H](O)[C@H](C)O1,6.07 µM (active),–
C=C(C)[C@H]1Cc2c(ccc3c2O[C@@H]2COc4cc(OC)c(OC)cc4[C@@H]2C3=O)O1,6.81 µM (active),–
CC(C)C[C@H](NC(=O)[C@H](CCc1ccccc1)NC(=O)CN1CCOCC1)C(=O)N[C@@H](Cc1ccccc1)C(=O)N[C@@H](CC(C)C)C(=O)[C@@]1(C)CO1,0.192 µM (active),–
Cc1nnc2n1-c1sc(CCc3ccc(CC(C)C)cc3)cc1C(c1ccccc1Cl)=NC2C (configuration not stated),inactive,–
Cc1nnc(C(=O)NC(C)(C)c2nc(C(=O)NCc3ccc(F)cc3)c(O)c(=O)n2C)o1,inactive,–
CCn1cc(C(=O)O)c(=O)c2cc(F)c(N3CCNC(C)C3)c(F)c21 (configuration not stated),inactive,–
CC(=O)OCC1=C(C(=O)O)N2C(=O)[C@@H](NC(=O)Cc3cccs3)[C@H]2SC1,inactive,–
C=CC1(C)CC(=O)C2(O)C(C)(O1)C(OC(C)=O)C(OC(=O)CCN(C)C)C1C(C)(C)CCC(O)C12C (configuration not stated),inactive,–
CC(=O)N1CCN(c2ccc(OC[C@H]3CO[C@](Cn4ccnc4)(c4ccc(Cl)cc4Cl)O3)cc2)CC1,inactive,–
CCC(C)(C)C(=O)O[C@H]1C[C@@H](C)C=C2C=C[C@H](C)[C@H](CC[C@@H]3C[C@@H](O)CC(=O)O3)[C@H]21,inactive,–
C=CC(=O)Nc1cc(Nc2nccc(-c3cn(C)c4ccccc34)n2)c(OC)cc1N(C)CCN(C)C,10.8 µM (active),–
CN1CCC(=C2c3ccccc3CCc3sccc32)CC1,inactive,–
CN(C/C=C/c1ccccc1)Cc1cccc2ccccc12,inactive,–
CCOc1cc2ncc(C#N)c(Nc3ccc(OCc4ccccn4)c(Cl)c3)c2cc1NC(=O)/C=C/CN(C)C,–,-7.24% [at 11.2 µM]
N=C(N)c1ccc(OCCCCCOc2ccc(C(=N)N)cc2)cc1,inactive,–
Cc1cc(C(C#N)c2ccc(Cl)cc2)c(Cl)cc1NC(=O)c1cc(I)cc(I)c1O (configuration not stated),inactive,–
O=c1ccc2ccccc2o1,inactive,–
Cc1c(N)nc(C(CC(N)=O)NCC(N)C(N)=O)nc1C(=O)NC(C(=O)NC(C)C(O)C(C)C(=O)NC(C(=O)NCCc1nc(-c2nc(C(=O)NCCCN[C@@H](C)c3ccccc3)cs2)cs1)C(C)O)C(O[C@@H]1O[C@@H](CO)[C@@H](O)[C@H](O)[C@@H]1O[C@H]1O[C@H](CO)[C@@H](O)[C@H](OC(N)=O)[C@@H]1O)c1cnc[nH]1 (some centres not stated),inactive,–
Nc1ccn([C@@H]2O[C@H](CO)[C@@H](O)C2(F)F)c(=O)n1,inactive,–
COc1cccc2c1C(=O)c1c(O)c3c(c(O)c1C2=O)C[C@@](O)(C(=O)CO)C[C@@H]3O[C@H]1C[C@H](N)[C@@H](O)[C@H](C)O1,2.15 µM (active),–
CCN(CC)CCNC(=O)c1c(C)[nH]c(/C=C2\C(=O)Nc3ccc(F)cc32)c1C,27.1 µM (active),–
COc1cccc2c1C(=O)c1c(O)c3c(c(O)c1C2=O)C[C@@](O)(C(=O)CO)CC3OC1CC(N2CCOC(OC)C2)C(O)C(C)O1 (some centres not stated),0.136 µM (active),–
CC(CN(C)C)CN1c2ccccc2CCc2ccccc21 (configuration not stated),inactive,–
COc1c(OCCCN2CCOCC2)ccc2c3n(c(=NC(=O)c4cnc(N)nc4)nc12)CCN3,–,-10.8% [at 11.2 µM]
CN(C)[C@@H](CCOc1cccc2ccccc12)c1ccccc1,inactive,–
